Assay [1] in a line: TOX21_p53_BLA_p2_viability: Viability Assessment in the Tox21 HCT-116 p53 Agonism Beta-lactamase Assay, Phase 2 (AID 2283591).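 Also: compound exposure lasted 16 h at 37 °C; actives lower the ATP signal meaning cytotoxicity.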 In a few lines:
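HCT116 p53-bla cells, 4000/well, dosed after 5 h plating (217-fold dilution of DMSO stocks) and incubated 16 h at 37C. Viability taken as cellular ATP by CellTiter-Glo luminescence after 30 min RT; signal loss marks cytotoxicity.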

The target of assay [2] is Cellular tumor antigen p53 (Homo sapiens) (UniProt P04637). In words: TOX21_p53_BLA_p2_ratio: Tox21 HCT-116 p53 Agonism Beta-lactamase Assay, Ratio, Phase 2 (AID 2283592). In a few lines: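 In this cell-based reporter format, HCT116 cells were dosed with chemicals delivered from DMSO by 217-fold dilution and incubated 16 h at 37C. Emission at 460 and 530 nm after 2 h CCF4-AM loading provided the ratio, fitted upward versus DMSO.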

Assay [3] can be described thus: TOX21_p53_BLA_p3_viability: Viability Assessment in the Tox21 HCT-116 p53 Agonism Beta-lactamase Assay, Phase 3 (AID 2283593).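 Also: cells exposed to compound for 16 h before reading.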 In a few lines:
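HCT116 cells, 4000/well, dosed 5 h after plating by pin transfer (217-fold dilution from DMSO stock) and incubated 16 h at 37C, 5% CO2. Viability read as ATP luminescence with CellTiter-Glo after 30 min at room temperature.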

Assay [4] addresses Cellular tumor antigen p53 (Homo sapiens) (UniProt P04637). The assay can be described thus: TOX21_p53_BLA_p3_ratio: Tox21 HCT-116 p53 Agonism Beta-lactamase Assay, Ratio, Phase 3 (AID 2283596). In short, it runs like this: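 HCT116 p53-bla cells (4000/well) given compound in DMSO (217-fold dilution) after 5 h, incubated 16 h at 37C. CCF4-AM substrate 2 h at room temperature; 460/530 nm emission ratio, gain fitted against DMSO.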

Assay [5] can be described thus: TOX21_p53_BLA_p4_viability: Viability Assessment in the Tox21 HCT-116 p53 Agonism Beta-lactamase Assay, Phase 4 (AID 2283597).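 Also: hits lower the luminescence signal meaning cytotoxicity.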 In short, it runs like this:
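We seeded HCT116 p53 reporter cells at 4000/well and waited 5 h. We then added compounds in DMSO at a 217-fold dilution and incubated for 16 h. Viability was read as CellTiter-Glo luminescence after 30 min at RT.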

Assay [6] is described as follows: TOX21_p53_BLA_p5_viability: Viability Assessment in the Tox21 HCT-116 p53 Agonism Beta-lactamase Assay, Phase 5 (AID 2283600). In short, it runs like this: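 Compounds, pinned from DMSO at 217-fold dilution, were left on the cells for 16 h. The viability endpoint was ATP content measured by CellTiter-Glo luminescence, where falling signal reflects cytotoxicity.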

In assay [7] the target is Cellular tumor antigen p53 (Homo sapiens) (UniProt P04637). In words: TOX21_p53_BLA_p4_ratio: Tox21 HCT-116 p53 Agonism Beta-lactamase Assay, Ratio, Phase 4 (AID 2283601). In a few lines:
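HCT-116 p53 beta-lactamase reporter cells (4000/well) preincubated 5 h, then compound (217-fold dilution of DMSO stock) for 16 h at 37C. CCF4-AM substrate added 2 h at room temperature; 460/530 nm emission ratio fitted upward versus DMSO.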

Assay [8] can be described thus: CCTE_Harrill_HTTr_Viability_MCF7: CCTE's 6-hour Cell Viability Assessment for the High-Throughput Transcriptomics (HTTr) Platform, in MCF-7 cells cultured in DMEM + 10% fetal bovine serum, Harrill Lab (AID 2284010; active = hit-call score of the fitted dose curve at least 0.9, where 1 is the maximum; inactive = score below 0.9). In short, it runs like this:
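Membrane integrity was scored by high-content imaging of propidium iodide dye exclusion after a 6 h exposure across an eight-point dilution series. Data were fitted bidirectionally relative to DMSO as negative control and baseline.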

Assay [9] is described as follows: CCTE_Harrill_HTTr_Apoptosis_MCF7: CCTE's 6-hour Apoptosis Assessment for the High-Throughput Transcriptomics (HTTr) Platform, in MCF-7 cells cultured in DMEM + 10% fetal bovine serum, Harrill Lab (AID 2284011; active = hit-call score of the fitted dose curve at least 0.9, where 1 is the maximum; inactive = score below 0.9). In short, it runs like this:
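Read-out: CellEvent Caspase 3/7 Green signal by high content imaging, gain-of-signal indicating apoptosis. MCF-7 cells, DMEM + 10% FBS, eight-point dilution series, 6 h exposure. Curves fitted bidirectionally relative to DMSO negative control.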

A short description of assay [10]: CCTE_Harrill_HTTr_CellCount_MCF7: CCTE's Cell Proliferation Assessment for the High-Throughput Transcriptomics (HTTr) Platform, Harrill Lab (AID 2284012).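 Also: cells exposed to compound for six hours; intended direction is loss of nuclei count meaning fewer cells.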 In a few lines:
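MCF-7 cells were exposed for 6 h to an eight-point dilution series; Hoechst-labeled nuclei were counted by high content imaging. Curves were fitted bidirectionally against DMSO as negative control and baseline, with signal loss indicating reduced cell count.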

Assay [11] is described as follows: TOX21_PR_BLA_Followup_Agonist_viability: Viability Assessment in the Tox21 HEK293 Progesterone Receptor (PR) Agonism Beta-lactamase Follow-Up Assay (AID 2283935).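 Also: signal loss means lower viability so actives are cytotoxic.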 In short, it runs like this: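 PR-UAS-bla HEK293T cells in 2% charcoal-stripped FBS medium, compound added after 6 hr plating, 16 hr at 37C/5% CO2. After bla FRET read, CellTiter-Glo added; luminescence read after 30 min at room temperature; signal loss marks cytotoxicity.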

Assay [12] is described as follows: TOX21_PR_BLA_Followup_Antagonist_viability: Viability Assessment in the Tox21 HEK293 Progesterone Receptor (PR) Antagonism Beta-lactamase Follow-Up Assay (AID 2283936).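 Also: hits lower the luminescence signal meaning cytotoxicity.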 In a few lines: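 PR-UAS-bla HEK293T cells (3,000/well, 2% charcoal-stripped FBS) given compound plus R5020 agonist, 16 h at 37C. CellTiter-Glo added after bla read, 30 min at room temperature; luminescence loss indicates cytotoxicity.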

Assay [13] deals with PGR (gene 5241) (UniProt P06401). In words: TOX21_PR_LUC_Followup_Antagonist: Tox21 HEK293 Progesterone Receptor (PR) Antagonism Luciferase Follow-Up Assay (AID 2283938).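 Also: curve fitted upward as signal gain over DMSO baseline despite antagonist label.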 In short, it runs like this: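 Luminescence from ONE-Glo reagent, measured after 30 min at room temperature, served as readout. Cells (HEK293 carrying PR-A-luc) had been treated 16 h at 37C with DMSO-dissolved compounds. Activity was fitted against DMSO controls.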

The nature of assay [14]: TOX21_PR_LUC_Followup_Antagonist_viability: Viability Assessment in the Tox21 HEK293 Progesterone Receptor (PR) Antagonism Luciferase Follow-Up Assay (AID 2283940). In short, it runs like this: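 HEK293-PR-A-luc cells, precultured 5 days in assay medium with 10% charcoal-stripped FBS, were seeded at 3,000 cells/well, treated with compounds in DMSO for 16 h at 37C, and viability was read as cellular ATP by CellTiter-Glo luminescence.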

The target of assay [15] is PGR (gene 5241) (UniProt P06401). In words: TOX21_PR_BLA_Followup_Antagonist_ratio: Tox21 HEK293 Progesterone Receptor (PR) Antagonism Beta-lactamase Follow-Up Assay, Ratio (AID 2283934). In a few lines: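 PR-UAS-bla HEK293T cells in medium with 2% charcoal-stripped FBS were treated with compounds plus 1 nM (final) promegestone (R5020) for 16 hr at 37C. LiveBLAzer B/G FRET substrate was then added for 2 h at room temperature; signal is cleaved/uncleaved substrate ratio versus DMSO.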

Assay [16] is described as follows: TOX21_PR_LUC_Followup_Agonist_viability: Viability Assessment in the Tox21 HEK293 Progesterone Receptor (PR) Agonism Luciferase Follow-Up Assay (AID 2283941).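 Also: loss of signal means cytotoxicity so actives lower viability.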 In short, it runs like this: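 HEK293-PR-A-luc cells, pre-cultured 5 days in 10% charcoal-stripped FBS, were seeded at 3,000 cells/well, rested 5 h at 37C, then given compound in DMSO for 16 h at 37C. Cellular ATP was read by CellTiter-Glo luminescence; signal loss indicates cytotoxicity.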

Results filed as inconclusive are left out. Active and inactive are the calls of the source. The calls were made as follows, unless noted: active = hit-call score of the fitted dose curve at least 0.9, where 1 is the maximum; inconclusive = response in the unintended direction; inactive = score below 0.9.

Sequence of Cellular tumor antigen p53 (Homo sapiens) (P04637 whole entry, looked up): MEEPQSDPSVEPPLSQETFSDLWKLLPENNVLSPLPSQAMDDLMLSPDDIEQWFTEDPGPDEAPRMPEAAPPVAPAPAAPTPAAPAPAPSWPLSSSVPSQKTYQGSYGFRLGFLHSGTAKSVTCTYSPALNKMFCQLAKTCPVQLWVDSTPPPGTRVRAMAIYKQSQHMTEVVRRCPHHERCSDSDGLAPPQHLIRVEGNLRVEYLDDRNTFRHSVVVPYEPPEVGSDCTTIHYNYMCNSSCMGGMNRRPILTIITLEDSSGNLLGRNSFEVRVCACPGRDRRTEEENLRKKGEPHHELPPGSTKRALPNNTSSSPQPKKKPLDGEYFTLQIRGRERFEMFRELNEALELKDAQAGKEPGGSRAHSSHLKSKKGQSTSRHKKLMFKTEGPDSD
Sequence of PGR (gene 5241) (P06401 whole entry, looked up): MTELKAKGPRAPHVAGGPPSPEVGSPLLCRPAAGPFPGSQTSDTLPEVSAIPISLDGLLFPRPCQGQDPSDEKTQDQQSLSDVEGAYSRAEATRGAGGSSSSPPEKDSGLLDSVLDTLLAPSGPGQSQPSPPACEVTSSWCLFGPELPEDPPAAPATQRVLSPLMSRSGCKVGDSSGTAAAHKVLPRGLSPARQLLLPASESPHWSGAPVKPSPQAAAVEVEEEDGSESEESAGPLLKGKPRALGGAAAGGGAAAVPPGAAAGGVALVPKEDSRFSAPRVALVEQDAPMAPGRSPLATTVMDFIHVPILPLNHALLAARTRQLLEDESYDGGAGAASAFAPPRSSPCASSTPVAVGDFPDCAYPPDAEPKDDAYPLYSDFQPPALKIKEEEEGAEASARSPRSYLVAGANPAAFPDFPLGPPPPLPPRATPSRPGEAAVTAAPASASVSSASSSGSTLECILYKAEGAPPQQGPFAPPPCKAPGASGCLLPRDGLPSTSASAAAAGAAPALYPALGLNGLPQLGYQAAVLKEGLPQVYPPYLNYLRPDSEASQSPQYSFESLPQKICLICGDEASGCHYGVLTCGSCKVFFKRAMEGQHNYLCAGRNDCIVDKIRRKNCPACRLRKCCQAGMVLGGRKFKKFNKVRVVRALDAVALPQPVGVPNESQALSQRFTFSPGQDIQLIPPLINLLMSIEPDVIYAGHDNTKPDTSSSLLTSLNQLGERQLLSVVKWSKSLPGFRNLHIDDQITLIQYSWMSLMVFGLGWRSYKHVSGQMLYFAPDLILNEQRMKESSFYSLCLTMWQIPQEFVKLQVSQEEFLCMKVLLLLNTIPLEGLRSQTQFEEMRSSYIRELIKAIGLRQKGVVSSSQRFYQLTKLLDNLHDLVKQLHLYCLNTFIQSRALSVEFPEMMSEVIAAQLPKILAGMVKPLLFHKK

On to `CC1(C)S[C@@H]2[C@H](NC(=O)[C@H](N)c3ccccc3)C(=O)N2[C@H]1C(=O)OCOC(=O)[C@@H]1N2C(=O)C[C@H]2S(=O)(=O)C1(C)C`, for which the call in [1], in assay [2], in assay [3], in assay [4], in [5] and in assay [6] was inactive. Also, the outcome in assay [7] was inactive.

Turning to `COCC1=C(C(=O)OC(C)OC(=O)OC(C)C)N2C(=O)[C@@H](NC(=O)/C(=N\OC)c3csc(N)n3)[C@H]2SC1` (stereo not given in full), the compound was called inactive in assay [1], in [2], in [3], in assay [4], in [5] and in assay [6]. Besides, the result in assay [7] was inactive.

`CN(C/C=C/C#CC(C)(C)C)Cc1cccc2ccccc12`: the compound was called inactive in [1], in assay [2], in assay [3], in [4], in assay [5] and in assay [6]. Further, the result in [7] was inactive.

`O=c1n(CCCN2CCN(c3cccc(Cl)c3)CC2)nc2ccccn12`: the compound was called inactive in [1], in [2], in assay [3], in assay [4], in [5] and in assay [6]. The outcome in assay [7], in assay [8], in [9] and in assay [10] was inactive.

As for `CCCCN1CCCC1C(=O)Nc1c(C)cc(C)cc1C` (stereo not given), the compound was classed as inactive in [1], in assay [2], in assay [3], in [4], in assay [5] and in assay [6]. Also, the result (in assay [7]; in [11]; in assay [12]; in the assay with PGR (gene 5241) [13]; in [14]) was inactive.

For the compound `OCCSc1ccccc1`, the compound was classed as inactive in [1], in [2], in [3], in assay [4], in assay [5] and in [7].

For the compound `CC=C(C(=CC)c1ccc(O)cc1)c1ccc(O)cc1`, the call in assay [1], in assay [2], in [3], in assay [5] and in [6] was inactive. The AC50 in assay [4] is 4.02 µM (active); in [7], 3.75 µM (active).

With `CC(C)(C)C(=O)OCOC(=O)C1N2C(=O)CC2S(=O)(=O)C1(C)C` (stereo not given), the outcome in [1], in assay [2], in assay [3], in assay [4], in assay [5] and in assay [7] was inactive.

As to `CC(O)C(CO)C(C)O` (stereo not given), the compound was called inactive in assay [1], in assay [2], in assay [3], in assay [4], in assay [5] and in assay [6]. For the same compound, in [7], the result was inactive.

Turning to `CN(C1CCCCC1)S(=O)(=O)c1ccccc1N`, the outcome in assay [1], in [2], in assay [3], in [4], in assay [5] and in assay [6] was inactive. For the same compound, the outcome in [7], in assay [11], in [12], in assay [14] and in assay [16] was inactive. Besides, the values for the half-maximal activity concentration (AC50) with PGR (gene 5241) [15] and with PGR (gene 5241) [13] were 25.7 µM (active) and 24.2 µM (active), respectively.

Regarding `N#CCC(=O)O`, the outcome in [1], in [2], in [3], in [4], in assay [5] and in assay [6] was inactive. In addition, the result in assay [8], in assay [9] and in assay [10] was inactive.

As usually defined, the AC50 is the midpoint of the concentration-response curve, whichever way the signal moves.
